Screens from PubChem BioAssay.
Hits are enriched below; roughly 2.9% of the tested compounds scored in any of these assays.
ERa coact pot: enhancers of ERα–SRC-1 coactivator binding, primary screen, biochemical, TR-FRET, ERα LBD, low estradiol; TR-FRET ERalpha-LBD/SRC-Cy5 coactivator binding, 2 h; 100 = basal binding, no effect; 1.3% of 86,000 active; coactivator binding (% of control), % at 25.6 µM; AID 639, 2007; in the data active = activity above about 200%;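 note: binding measured in presence of low estradiol as agonist stimulus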
ERb coact inh: inhibitors of ERβ-SRC1 coactivator interaction, primary screen, biochemical, TR-FRET, ERβ LBD, SRC-1 peptide | TR-FRET ER-beta LBD / SRC1-Cy5 peptide binding; receptor agonist-loaded with 1 µM estradiol | inhibition, % at 25.6 µM | 1.3% of 86,000 active;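 active = compounds whose percent inhibition of the receptor-coactivator binding signal exceeds about 50% in the single-dose screen, limit read from the data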
Smad3 inh: Smad3/FoxH1 peptide binding inhibitors, primary screen, biochemical, TR-FRET | TR-FRET Smad3/Dy647-FoxH1 peptide binding, europium anti-His | Mothers against decapentaplegic homolog 3 (Homo sapiens), P84022 | 0.29% of 88,000 active | AID 630, 2007 | inhibition, % at 25 µM;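 active = compounds that reduce the energy-transfer binding signal between the protein and its labelled peptide by more than half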
Target sequence (P84022 whole entry, looked up): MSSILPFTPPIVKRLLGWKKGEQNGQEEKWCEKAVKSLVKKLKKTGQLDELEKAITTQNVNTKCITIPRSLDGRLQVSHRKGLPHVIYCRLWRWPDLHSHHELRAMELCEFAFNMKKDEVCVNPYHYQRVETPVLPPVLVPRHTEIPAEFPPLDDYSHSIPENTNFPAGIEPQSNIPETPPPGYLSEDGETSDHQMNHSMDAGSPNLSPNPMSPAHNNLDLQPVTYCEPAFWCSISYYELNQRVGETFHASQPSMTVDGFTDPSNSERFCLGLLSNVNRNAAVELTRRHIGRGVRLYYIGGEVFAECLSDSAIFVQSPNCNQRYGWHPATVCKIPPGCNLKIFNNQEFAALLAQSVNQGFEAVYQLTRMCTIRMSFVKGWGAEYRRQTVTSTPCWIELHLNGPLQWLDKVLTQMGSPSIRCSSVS
ERa SRC1 inh: ERα–SRC-1 coactivator interaction inhibitors, primary screen, biochemical, TR-FRET, ERα LBD, estradiol-bound; TR-FRET ER-alpha LBD / SRC-1 peptide; 1.7% of 86,000 active; AID 629, 2007; Estrogen receptor (Homo sapiens), P03372; inhibition, % at 25.6 µM; in the data active = inhibition above about 50%
MRP-1 activ: H69AR viability gain despite doxorubicin, primary screen, MRP-1 activator project, H69AR cells, CellTiter-Glo; viability rescue; viability increase, % at 10 µM; 0.61% of 140,000 active;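 active = viability gain under doxorubicin at or above a set limit, the compound median plus 3 SD, cut at about 4.7% in these data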;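 note: MRP-1 overexpressing cells given doxorubicin 25 µM after compound pretreatment; 18-22 h compound pretreatment then 72 h with doxorubicin before readout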
MRP resist rev: reversal of MRP1-mediated doxorubicin resistance, primary screen, H69AR cells, doxorubicin co-treatment; H69AR cells + 2 uM doxorubicin, CellTiter-Glo, 72 h; differential viability (reversal), % at 10 µM; 0.04% of 85,000 active;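 active = viability drop by adding the cancer drug above about 55%, with treated viability meeting a 40% cutoff, limit read from the data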;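 note: larger differential means the compound sensitizes cells more to doxorubicin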
Hits are given with their value; [ ] = another dose, or the depositor's remark.

What do the screens show for `O=C1CC(c2ccc(F)cc2)Cc2nc(N3CCc4ccccc43)ncc21` (centres undefined)?
ERa coact pot: 203[fluorescence artefact?]; ERb coact inh: inactive; Smad3 inh: inactive; ERa SRC1 inh: inactive; MRP resist rev: inactive

What do the screens show for `Cc1ccc(-c2nnc(CSc3nc4cc5c(cc4cc3C)OCO5)o2)cc1`?
ERa coact pot: 206[fluorescence artefact?]; ERb coact inh: 60; Smad3 inh: inactive; ERa SRC1 inh: 77[fluorescence artefact?]; MRP-1 activ: inactive; MRP resist rev: inactive

Results for O=C(Nc1ccccc1)c1ccc2nc(-c3ccco3)c(-c3ccco3)nc2c1 ?
ERa coact pot: inactive; ERb coact inh: 88[fluorescence artefact?]; Smad3 inh: inactive; ERa SRC1 inh: 90[fluorescence artefact?]; MRP-1 activ: inactive; MRP resist rev: inactive

What do the screens show for `COc1ccc(CCNc2nc(N3CCCCC3)nc(N3CCCCC3)n2)cc1OC`?
ERa coact pot: inactive; ERb coact inh: inactive; Smad3 inh: inactive; ERa SRC1 inh: inactive; MRP-1 activ: inactive; MRP resist rev: inactive

Results for NC(=O)c1c(NC(=O)c2cc3ccccc3o2)sc2c1CCC2 ?
ERa coact pot: inactive; ERb coact inh: 53; Smad3 inh: inactive; ERa SRC1 inh: 62; MRP-1 activ: inactive; MRP resist rev: inactive

What do the screens show for `CCOC(=O)C1=C(Nc2ccc(Br)cc2)CC(C)(O)C(C(=O)OCC)C1c1ccccc1` (centres undefined)?
MRP-1 activ: inactive

How did Cc1cc(C)n(CC(O)COc2ccccc2)n1 (centres undefined) do in these assays?
ERa coact pot: inactive; ERb coact inh: inactive; Smad3 inh: inactive; ERa SRC1 inh: 53; MRP-1 activ: inactive; MRP resist rev: inactive

Results for CCc1nnc(NC=C2C(=O)OC(C)(C)OC2=O)s1 ?
ERa coact pot: inactive; ERb coact inh: inactive; Smad3 inh: inactive; ERa SRC1 inh: inactive; MRP-1 activ: inactive; MRP resist rev: inactive

What do the screens show for `CCOc1ccc(C(=O)N2CCN=C2SC)cc1OCC`?
ERa coact pot: inactive; ERb coact inh: inactive; Smad3 inh: inactive; ERa SRC1 inh: inactive; MRP-1 activ: inactive; MRP resist rev: inactive

How did Cc1cc(NS(=O)(=O)c2ccc(Nc3nc(-c4sc(N)nc4C)cs3)cc2)no1 do in these assays?
ERa coact pot: inactive; ERb coact inh: 56[fluorescence artefact?]; Smad3 inh: inactive; ERa SRC1 inh: inactive; MRP-1 activ: inactive; MRP resist rev: inactive

Results for O=C(Nc1cccnc1)c1cn(-c2ccccc2)nc1-c1cccs1 ?
ERa coact pot: inactive; ERb coact inh: inactive; Smad3 inh: inactive; ERa SRC1 inh: inactive; MRP-1 activ: inactive; MRP resist rev: inactive

What do the screens show for `Cc1onc(-c2ccccc2Cl)c1C(=O)OCC(=O)Nc1ccc2c(c1)OCO2`?
ERa coact pot: inactive; ERb coact inh: inactive; Smad3 inh: inactive; ERa SRC1 inh: inactive; MRP-1 activ: 5.7; MRP resist rev: inactive

Results for O=c1[nH]c2ccccc2c(=O)n1Cc1ccco1 ?
ERa coact pot: inactive; ERb coact inh: 63; Smad3 inh: inactive; ERa SRC1 inh: inactive; MRP-1 activ: inactive; MRP resist rev: inactive

What do the screens show for `O=C(NCc1ccc(F)cc1)C(=O)NCC1OCCN1C(=O)c1cccs1` (centres undefined)?
MRP-1 activ: 5.3

What do the screens show for `O=C(Nc1ccc([N+](=O)[O-])cc1)/C(=C/c1cccc([N+](=O)[O-])c1)NC(=O)C1CCCCC1`?
ERa coact pot: inactive; ERb coact inh: inactive; Smad3 inh: inactive; ERa SRC1 inh: inactive; MRP-1 activ: inactive; MRP resist rev: inactive

Results for COc1c(F)c(F)c(C(=O)Nc2ccc3oc(-c4ccncc4)nc3c2)c(F)c1F ?
ERa coact pot: inactive; ERb coact inh: inactive; Smad3 inh: inactive; ERa SRC1 inh: inactive; MRP-1 activ: inactive; MRP resist rev: inactive
